# Results filed as inconclusive are left out. Where a call stands in place of a potency, no number is given. Active and inactive are the calls of the source. Calls follow the shape of the full dose curve.
# Assay: qHTS assay to identify small molecule agonists of the AP-1 signaling pathway - cell viability counter screen (AID 1159525); also: nearly all actives have a fitted effect of over 55% in size
# Details: ME-180 (cervical carcinoma) AP-1-bla cells viability, ATP luminescence, 5 h; series mostly up to 76.8 µM
# From the text: National Center for Advancing Translational Sciences [NCATS]
# NIH Chemical Genomics Center [NCGC]
# U.S. Environmental Protection Agency [EPA]
# National Institutes of Environmental Health Sciences [NIEHS]
# National Toxicology Program [NTP]
# U.S. Food and Drug Administration [FDA]
# Activator protein-1 (AP-1), a transcription factor, plays an important role in tumor genesis by regulating genes involved in cell proliferation, differentiation, apoptosis, and angiogenesis. AP-1 activity is induced by a complex network of signaling pathways that involves extracellular signals, such as growth factors. The AP-1 protein complex formed from c-Fos and c-Jun binding to the AP-1 response element results in transcriptional activation of genes containing such elements within their promoter.
# Low molecular weight molecules have been discovered and developed to modulate various components of these signaling pathways, for example, MAP kinase inhibitors. However, many points of pathway modulation remain untested due to the lack of chemical probes making this signaling locus of general interest.
# Using a beta-lactamase reporter-gene under control of the AP-1 response element, a cell-based assay [CellSensor(TM) AP-1-bla ME-180 developed by Invitrogen Corp.] was used to measure EGF-induced signaling. The Tox21 10K library compounds were measured for their ability to positively modulate the action of EC50 EGF on reporter gene activity. Compounds were screened in a 15-pt titration series in 1536-well format. The cytotoxicity of the Tox21 compound library against this cell line was tested in parallel by measuring the intra cellular ATP content in the same wells.
# Tox21 Assay Protocol Summary:
# 2500 cells/5uL in Opti-MEM medium containing 0.5% dialyzed FBS, 0.1 mM NEAA, 1 mM sodium pyruvate and 10 mM HEPES was dispensed into 1536-well black wall/clear bottom plates using a Multidrop dispenser and cells were cultured at 37 degrees Celsius overnight. Next day 23 nL of compounds dissolved in DMSO, positive controls or DMSO were delivered to each well using a pin tool. The plates were incubated at 37 degrees Celsius for 5 hours. 1 uL of LiveBLAzerTM B/G FRET substrate (Solution A+B+C+D) was added to each well using a Flying Reagent Dispenser. After incubated at room temperature for 2.5 hours the plates were measured on an EnVision plate reader at Excitation 405nm, Emission1=460nm and Emission 2=530nm. The %Activity was determined from the ratio of 460nm/530nm.
# After the plates were read for Beta-Lactamase assay on Envision; 3 ul Cell Titer Glo (Promega) was added to measure the cytotoxicity and the plates were then incubated at RT in dark for 30 min. The luminescence was read on ViewLux (Perkin Elmer, Shelton, CT) using 6 sec exposure. ViewLux data was expressed as relative luminescence units.
# For primary data analysis, raw plate reads for each titration point were first normalized relative to […] EGF control (100%) and DMSO only wells (basal, 0%).
# For primary data analysis for viability assay, raw plate reads for each titration point were first normalized Tetra n-octyl ammonium bromide control (-100%) and DMSO (control, 100%).
row,Structure (SMILES),Potency
1,OCc1cccnc1,inactive
2,COS(C)(=O)=O,inactive
3,C/C=C1/CC2C=CC1C2 (stereo not given),inactive
4,CCCCN(CCCC)CCCC,inactive
5,CCCCCC(N)=O,inactive
6,CC(C)c1ccc(S(=O)(=O)O)cc1,inactive
7,CC(C)(N)CO,inactive
8,O=C(O)c1ccc2c(c1)C(=O)OC2=O,inactive
9,C[Si](O[Si](C)(C)C)O[Si](C)(C)C,inactive
10,O=c1[nH]nnc2ccccc12,inactive
11,CCC(O)OCCCOC (stereo not given),inactive
12,Cc1cccnc1,inactive
13,CCCCCCCCCCCCS,inactive
14,CCCCCCCCCCCCCCCO,inactive
15,CC(O)COCC(C)O (stereo not given),inactive
16,O=C(O)CC(C(=O)O)C(CC(=O)O)C(=O)O (stereo not given),inactive
17,COc1cc(Cc2cnc(N)nc2N)cc(OC)c1OC,inactive
18,O=c1[nH]c(=O)n([C@H]2CCCO2)cc1F,inactive
19,CCCCCC/C(C=O)=C\c1ccccc1,inactive
20,CC1=CC(=O)NS(=O)(=O)O1,inactive

row,Structure (SMILES),Potency
1,CCCCC(CC)COC(=O)CS (stereo not given),inactive
2,Cc1occc(=O)c1O,inactive
3,O=C1CCC(N2C(=O)c3ccccc3C2=O)C(=O)N1 (stereo not given),inactive
4,CN(C)CCOCCN(C)C,inactive
5,CCCCCCOCCO,inactive
6,Cc1ccc(S(N)(=O)=O)cc1,inactive
7,CCN(CC)c1ccc(C(=O)c2ccccc2C(=O)O)c(O)c1,inactive
8,CCOC(=O)NNc1nncc2ccccc12,inactive
9,CC1CCC2CC1C2(C)C (stereo not given),inactive
10,CCCC(C)=O,inactive
11,CSCCC=O,inactive
12,OC[C@H]1O[C@@](CO)(O[C@H]2O[C@H](CO)[C@@H](O)[C@H](O)[C@H]2O)[C@@H](O)[C@@H]1O,inactive
13,Nc1cc([N+](=O)[O-])ccc1O,inactive
14,CCCCC(CC)COC(=O)C(C#N)=C(c1ccccc1)c1ccccc1 (stereo not given),inactive
15,CC1CCC(C(C)C)C(O)C1 (stereo not given),inactive
16,CC(C)(C)[C@@H](O)[C@@H](Cc1ccc(Cl)cc1)n1cncn1,inactive
17,c1ccc2c(c1)ccc1ccccc12,inactive
18,CCCCCCCC(=O)OC,inactive
19,Fc1ccc(Br)cc1,inactive
20,Cc1ccc(N(C)C)cc1,inactive

# Reference: PubChem BioAssay (Tox21)
